# G9a inh = qHTS Assay for Inhibitors of Histone Lysine Methyltransferase G9a | G9a H3K9 monomethylation, AlphaScreen, 2 h | Potency, µM (series often up to 102 µM), for inactives: top-dose activity, negative = inhibition, hits mostly inhibitors | hit rate 8.8% among 350,000 | AID 504332, 2011; further: potency means the concentration at half of the fitted maximal effect; nearly all actives have a fitted effect of over 75% in size
# Target sequence (Q96KQ7 913-1193 limits assumed): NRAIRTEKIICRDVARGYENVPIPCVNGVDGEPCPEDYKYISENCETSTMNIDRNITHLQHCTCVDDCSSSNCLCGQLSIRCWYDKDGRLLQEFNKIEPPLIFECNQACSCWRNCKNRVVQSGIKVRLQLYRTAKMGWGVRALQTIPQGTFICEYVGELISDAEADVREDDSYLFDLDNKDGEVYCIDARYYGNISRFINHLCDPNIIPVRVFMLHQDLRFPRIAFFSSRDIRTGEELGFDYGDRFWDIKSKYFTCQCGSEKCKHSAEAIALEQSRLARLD
#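 AlphaScreen read-out: biotin-H3K9 peptide (500 nM) methylation by 20 nM enzyme with 20 uM SAM, 2 h at room temperature after 15 min compound preincubation; anti-monomethyl H3K9 antibody plus donor/acceptor beads, 10 min dark.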
# Tau fluor counter = Counterscreen qHTS for Inhibitors of Tau Fibril Formation, Fluorescence Polarization | tau K18 P301L Alexa594 fluorescence, heparin fibrillization | AID 1463, 2008 | hit rate 0.93% among 280,000 | Potency, µM (highest dose often 57.7 µM), for the others: top-dose activity change, negative = decrease; further: potency means the concentration at half of the fitted maximal effect; nearly all actives have a fitted effect of over 55% in size
#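 Human tau K18 P301L (15 uM unlabeled, 0.24 uM Alexa 594-labeled) in 100 mM sodium acetate pH 7 with 20 uM heparin, 6 hr at 37 C. ThT 30 uM added, 1 hr ambient; Alexa 594 FP and total fluorescence read at 555/632 nm.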
# Tau FP inhib = qHTS for Inhibitors of Tau Fibril Formation, Fluorescence Polarization; AID 1468, 2008; hit rate 0.39% among 280,000; Microtubule-associated protein tau (Homo sapiens), P10636; Potency, µM (series often up to 57.7 µM), for the others: at the highest dose activity, negative = inhibition, most hits filed as inhibitors; K18 P301L tau heparin fibrillization, Alexa594 FP, 6 h; further: potency means the concentration at half of the fitted maximal effect; nearly all actives have a fitted effect of over 55% in size
# Target sequence (P10636 561-689 P618L limits assumed): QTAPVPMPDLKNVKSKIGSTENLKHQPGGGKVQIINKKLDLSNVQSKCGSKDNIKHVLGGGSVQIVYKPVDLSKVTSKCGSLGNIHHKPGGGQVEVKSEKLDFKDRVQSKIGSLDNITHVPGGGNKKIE
#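 Quantitative HTS format: compounds meet 15 uM recombinant K18 P301L tau and Alexa 594-tau tracer in 100 mM sodium acetate pH 7; 20 uM heparin triggers fibrillization at 37 C over 6 hr; FP gives the signal.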
# FBPA coupling cs = qHTS Assay for Inhibitors of Fructose-1,6-bisphosphate Aldolase from Giardia Lamblia: Coupling assay counterscreen; coupling enzyme system counterscreen, AmpLite Red fluorescence; activity change, negative = inhibition, % at 58.2 µM, hits read low; hit rate 0.67% among 290,000; in the data active means activity change below about -30%
#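 First, compound is pin-transferred into glyceraldehyde-3-phosphate coupling-enzyme reagent at 57.5 uM final and held 10 min at RT. Next, substrate, coupling system and AmpLite Red are added. After 20 min RT, fluorescence (525/598 nm) is read.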
# Sfp inh = qHTS Assay for Inhibitors of Bacillus subtilis Sfp phosphopantetheinyl transferase (PPTase); 4'-phosphopantetheinyl transferase ffp (Bacillus subtilis), Q9F4F7; Biochemical Sfp PPTase activity, qHTS; Potency, µM, for the others: largest response in the series, negative = inhibition, hits mostly inhibitors; hit rate 3.5% among 310,000; AID 1490, 2009;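 further: the enzyme is Sfp with the accession as filed and its product quenches rhodamine fluorescence; potency means the concentration at half of the fitted maximal effect; 0% = enzyme reaction without inhibitor and -100% = no enzyme wells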
#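 Sfp 15 nM + cpd, 15 min RT; start w/ rhodamine-CoA 5 uM, BHQ-2-YbbR 12.5 uM (final); 50 mM Hepes pH 7.6, 10 mM MgCl2, 0.01% NP-40, 0.01% BSA; read 525/598 nm at 0 and 30 min.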
# Tau fibril ThT = qHTS for Inhibitors of Tau Fibril Formation, Thioflavin T Binding; Microtubule-associated protein tau (Homo sapiens), P10636; recombinant tau K18 P301L (four-repeat tau fragment), heparin-induced fibrillization, ThT fluorescence; Potency, µM (series often up to 57.4 µM), for inactives: at the top dose activity, negative = inhibition, usual class: inhibitors; hit rate 2.1% among 270,000; AID 1460, 2008; further: potency means the concentration at half of the fitted maximal effect; nearly all actives have a fitted effect of over 55% in size
#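 Aggregation was driven by heparin (20 uM final) acting on recombinant tau […] bearing P301L in 100 mM sodium acetate pH 7; fibrils were detected with Thioflavin T.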
# * = called active by the depositor; ? = inconclusive; nt = no result given; [ ] = remark or other dose. Shown are actives, neighbours in structure and some others; about 11% of the full set was active somewhere. Unless noted, the call rests on the fitted dose curve; in most records, active means well fitted curve in the direction sought with a large enough effect; inconclusive means small, poorly fitted or top-dose-only effect, or another doubt; inactive means no such curve, though single readings can be large; an effect the other way counts as inactive or inconclusive. Unless noted, on the % scale 0 is the no-effect control and ±100 the full control effect.
SMILES,G9a inh,Tau fluor counter,Tau FP inhib,FBPA coupling cs,Sfp inh,Tau fibril ThT
Nc1cc(S(=O)(=O)Nc2cc(Cl)ccc2Cl)ccc1N1CCCC1,7.6%[12.7 µM],?,-15.4%,-3.6,1.5%,?
CN(C)S(=O)(=O)c1cc(NC(=O)CN2CCCc3ccccc32)ccc1Cl,35.5µM*,?,2.4%,-3.0,-4.2%,-15.7%
Cc1oc(-c2cccc(Br)c2)[n+]([O-])c1C,2.1%,-4.2%,2.1%,0.3,-16.5%,-4.6%
Cc1ccccc1C1CC(=O)Oc2cc(C)c(Cl)c(C)c21 (centres undefined),25.1%,-5.4%[81.3 µM],-9.4%[81.3 µM],2.1,-29.4%,-4.5%[81.4 µM]
COc1ccc(C(Sc2ccccc2)c2ccccc2)cc1OC (centres undefined),-9.1%[2.33 µM],nt,nt,nt,nt,nt
COc1cccc(CNC(=O)c2cccc(NC(=O)c3nsc4ccccc34)c2)c1,0.6%[59 µM],?,?,nt,nt,2.2%
O=C(NC1CCCC1)c1cc2nc(-c3ccco3)cc(C(F)(F)F)n2n1,24.6%,nt,nt,0.9,2.1%,nt
O=S(=O)(c1ccc(Cl)cc1)n1c(Cc2ccccc2)nc2ccccc21,?,-1.3%,9.9%,2.0,14.5%,3.7%
Cc1ccccc1NC(=S)Nn1cnnc1,nt,nt,nt,nt,22.4µM*,nt
CC1=C(C)CC(C(=O)NC2CCCC2)C(C(=O)O)C1 (centres undefined),nt,nt,nt,4.2,8.2%,nt
O=C(O)c1ccc(NC2=C(n3nnc4ccccc43)C(=O)c3ccccc3C2=O)cc1,?,-20.8%,-13.9%,-32.7*,6.8%,?
CC(=O)Nc1cccc(-c2nc3ccccc3c(=O)o2)c1,11.2µM*,-4.4%,6.7%,0.4,18.7%,-13.6%
O=C(NCCc1ccccc1)C1CCN(Cc2ccccc2F)CC1,7.94µM*,4.4%,5.3%,-0.6,0.9%,5.9%
CC1CCN(C(=O)Cn2ncc3c4ccccc4n(Cc4ccc(Cl)cc4)c3c2=O)CC1,-31.8%[59 µM],-11.5%,-4.8%,nt,nt,-9.0%
COC(=O)c1ccc(OC)c(Cn2c(=O)n(-c3ccc(C)cc3)c(=O)c3c2cnn3C)c1,-25.9%[59 µM],-17.6%,?,nt,nt,-6.2%
COc1ccc(/C(C)=N/Nc2cccc(C(=O)O)c2)cc1OC,1.41µM*,-0.6%,-0.5%,-1.0,-1.4%,?
CN(C)c1ccc(CNc2nc(-c3ccco3)nn2S(=O)(=O)c2ccc(Cl)cc2)cc1,0.7%[59 µM],-28.6%,-1.2%,nt,nt,-4.9%
O=C(N/N=C/C(Cl)=C/c1ccc([N+](=O)[O-])cc1)C(=O)Nc1cccc(C(=O)O)c1,?,?,-7.1%,-1.1,-28.6%,3.55µM*
CCn1c(=O)c2sccc2n(Cc2ccccc2)c1=O,23.9%,nt,nt,0.4,-0.7%,nt
CCC(C)n1c(=N)c(C(=O)NCc2ccco2)cc2c(=O)n3cc(C)ccc3nc21 (centres undefined),-21.5%[59 µM],-0.6%,0.1%,nt,nt,-5.4%
CN(C)S(=O)(=O)c1cc(NC(=O)c2ccc(-n3ccnc3)c([N+](=O)[O-])c2)ccc1Cl,44.7µM*,nt,nt,-11.6,-23.8%,nt

# Source: PubChem BioAssay (National Center for Advancing Translational Sciences (NCATS))
